Screening results as filed in PubChem.
Shiga toxin inh: A qHTS for Small Molecule Inhibitors of Shiga Toxin; Vero cells, Shiga toxin protein synthesis inhibition reporter; AID 2315, 2010; actives 9.2% (n = 290,000); inhibition, % at 38.7 µM; in the data active = inhibition mostly above about 28%, no sharp cut-off; inactive = mostly below about 43%; note: 0% is about no effect
HCMV inh: qHTS Assay for inhibitors of the human cytomegalovirus (HCMV). HFF cells, HCMV-luciferase reporter, 72 h; active compounds read low. actives 4.5% (n = 410,000). activity change, negative = inhibition, % at 57.5 µM; in the data active = activity change below about -60%; inconclusive = no clear call, values can overlap the other calls; inactive = above about -39%; note: % is set by controls: 0 for no effect and ±100 for the full control effect
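HFF cells seeded 16 h at 37C, treated with compounds, infected with luciferase-reporter HCMV at MOI 1 PFU/cell; luciferase read at 72 h post infection, normalized to buffer-only and Salinomycin controls.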
Cycloheximide cs: Cycloheximide Counterscreen for Small Molecule Inhibitors of Shiga Toxin; cell reporter, cycloheximide protein synthesis inhibition counterscreen; max response, %; actives 12% (n = 300,000); in the data active = max response mostly above about 13%, no sharp cut-off; inactive = mostly below about 14%; note: read at 38.3 µM for the half of the compounds with a filed dose; 0% is about no effect
Pf growth 96h: Primary qHTS for delayed death inhibitors of the malarial parasite plastid, 96 hour incubation | P. falciparum luciferase reporter growth, 96 h | Potency, µM (top dose mostly 28.7 µM), for the others: at the top dose activity change, negative = inhibition, usual class: inhibitors | actives 6.9% (n = 320,000) | AID 504834, 2011; note: potency is the fitted concentration of half-maximal effect; % is set by controls: 0 for no effect and ±100 for the full control effect
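Luminescence readout: decreased luciferase signal marks inhibited growth of reporter-expressing P. falciparum in infected red cells (2% hematocrit, 0.05% parasitemia final), exposed to compound two generations (96 h, 37 C, 5% CO2).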
Pf growth 48h: Primary qHTS for delayed death inhibitors of the malarial parasite plastid, 48 hour incubation; AID 504832, 2011; actives 5.9% (n = 310,000); Potency, µM (highest dose often 28.7 µM), without a hit: at the highest dose activity change, negative = inhibition, usual class: inhibitors; P. falciparum luciferase growth in erythrocytes, 48 h; note: potency is the fitted concentration of half-maximal effect; % is set by controls: 0 for no effect and ±100 for the full control effect
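Parasite viability was followed by luminescence of a genomically integrated firefly luciferase. Cultures held 0.1% parasitemia at 2% hematocrit (final), incubated under 5% CO2 at 37 C.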
Numbers without * were called inactive; ? = inconclusive; / = no result given; [ ] = dose if it differs, or a comment. Sampled rows, rich in hits. Any-hit rate of the full collection: about 20%. Unless noted, calls come from the whole dose curve; as a rule, active = well fitted inhibition curve with a large enough effect; inconclusive = small, poorly fitted or top-dose-only effect, or another doubt; inactive = no such curve, though single readings can be large or run the other way.

SMILES	Shiga toxin inh	HCMV inh	Cycloheximide cs	Pf growth 96h	Pf growth 48h
CC(O)(c1ccncc1)c1nc(-c2cccc(C(F)(F)F)c2)cs1 (configuration not stated)	/	-69.2*	/	/	/
COc1ccc(NC(=O)C2C3C=CC4(O3)C2C(=O)N(CCCN2CCCC(C)C2)C4C(=O)NC2CCCCC2)cc1 (configuration not stated)	23.2	-13.1	-4.5	?	-11.0%
Cc1ccc(-n2c(N)c(C(=O)Nc3c(C)n(C)n(-c4ccccc4)c3=O)c3nc4ccccc4nc32)cc1C	-1.0	/	-3.1	?	10.4µM*
CCN(CCNC(=O)C1CCN(Cc2nc(-c3ccc(Cl)cc3)oc2C)CC1)c1ccccc1	-4.9	27.2	1.5	46.3%	?
C=CCn1cc(-c2ccc(Cl)cc2)cc(C#N)c1=O	-10.1	-37.2	9.8	-2.8%	/
CCCCCCCCCCCCCCCC[N+](C)(C)Cc1ccccc1	/	/	/	3.01µM*	1.69µM*
c1ccc2c(-c3cc(C4CCNCC4)[nH]n3)cccc2c1	-3.0	-33.7	-4.3	-17.7%	271.8%
COc1ccc(C(=O)N/N=C(/C)c2cccc(NC(=O)c3ccncc3)c2)cc1OC	2.4	-28.0	3.0	?	-2.0%
CC1=C(C#N)C(c2cn(-c3ccccc3)nc2-c2cccs2)C(C#N)=C(C)N1	-5.4	-34.9	-9.3	43.7%	1.65µM*
Cc1cccc(NC(=S)Nc2ccc(N3CCOCC3)cc2)c1C	12.6	-2.9	12.9*	-23.4%	37.7%
Cc1ccc(O)c(N=Cc2ccc(C)s2)c1	52.2*	-34.0	37.4*	0.0%	48.4%
CCCN(CCC)S(=O)(=O)c1ccc(C(=O)Nc2cc3oc4ccccc4c3cc2OC)cc1	-11.4	?	18.9*	-0.6%	10.4µM*
O=C(NNC(=O)c1ccccc1Cl)c1cccs1	35.4*	37.9	31.1	?	79.4%
COc1ccc(NS(=O)(=O)c2ccc3c(c2)NC(=O)CC(=O)N3)cc1OC	-4.6	-37.5	11.7	13.7%	2.4%
CCCCCCCCCC[n+]1cccc(C(=O)N(CC)CC)c1	-8.5	-22.8	-0.9	3.7µM*	3.7µM*
CCCCCC1CC(CC(C)C(=O)Nc2nncs2)C(=O)O1 (configuration not stated)	-8.2	1.2	-1.7	?	?
COC(=O)/C=C1\OCc2cc(C)ccc21	/	3.5	/	/	/
CC(C)(CNc1ccc([N+](=O)[O-])cc1C#N)N1CCOCC1	5.3	-29.3	-1.2	?	-16.2%
CCc1nnc(NC(=O)C(CC)CC)s1	3.0	0.0	-0.5	34.2%	-1.3%
Cc1cc(C)n2nc(SCC(=O)N3CC(C)CC(C)C3)nc2n1 (configuration not stated)	/	-65.1*	/	/	/
Cc1cc(C)c2c(N)c(C(=O)c3ccc(Cl)cc3Cl)sc2n1	-16.7	3.3	6.9	35.0%	13.1µM*
CC(C)COC(=O)/C(C#N)=C\c1ccc(-c2ccccc2Cl)o1	/	8.4	/	/	/
COc1ccccc1CCNC(=O)c1cc(-c2ccncc2)nc2ccc(Br)cc12	42.9	-66.2*	-3.0	-10.5%	?
O=C(Nc1nccs1)c1ccc(Br)s1	60.4*	-33.2	54.3*	115.6%	86.3%
Cc1c(C(=O)c2ccc(F)cc2)c2ccccn2c1CCc1ccccn1	20.4	-15.6	6.9	4.15µM*	0.0%
SMILES	Shiga toxin inh	HCMV inh	Cycloheximide cs	Pf growth 96h	Pf growth 48h
O=C(c1ccco1)N1N=C(c2cccs2)CC1c1ccc(F)cc1 (configuration not stated)	6.2	5.0	2.0	0.828µM*	/
COc1ccc2c(c1)CCc1c(C(=O)N3CCCc4ccccc43)noc1-2	35.6	-21.0	27.1*	9.7%	6.57µM*
O=C(CC[C@H]1O[C@@H](n2ccc(=O)[nH]c2=O)[C@H](O)[C@@H]1O)NCc1cccc2ccccc12	/	29.5	/	/	/
CC1(C)c2ccccc2N2CC(=O)NC21/C=C/c1ccco1 (configuration not stated)	-22.6	-17.0	4.2	?	?
CCOc1ccc(C)cc1S(=O)(=O)n1cnc2ccccc21	3.6	?	-3.7	?	9.4%
O=C(NCCCN1CCCC1)C1CCN(C(=O)c2cc3sccc3n2Cc2ccc(F)cc2)CC1	-9.3	/	-2.3	10.4µM*	/
C/C(=N\NC(=O)c1cc(C)oc1C)c1ccc2c(c1)OCO2	121.6*	55.3	47.5*	12.3%	35.9%
CCOC(=O)c1c(C)n(Cc2ccco2)c2ccc(O)cc12	10.9	-27.2	3.4	2.6%	?
O=C(CSc1ccccc1)N1CCN(S(=O)(=O)c2cccs2)CC1	18.1	50.1	5.9*	?	17.8%
O=C(Nc1nccs1)c1ccc(-c2ccc([N+](=O)[O-])cc2)o1	120.0*	?	25.6*	-13.8%	-13.2%
COc1ccc2c(c1)CCc1c(C(=O)Nc3c(C)nn(Cc4ccc(Cl)c(Cl)c4)c3C)noc1-2	/	-88.2*	/	/	/
CC(C)(C)n1nnnc1C(c1ccc(Cl)cc1)N1CCCc2ccccc21 (configuration not stated)	-8.6	7.6	-1.3	32.6%	2.33µM*
COCCn1c(C)cc(/C=C2/NC(=O)N(c3cccc(Cl)c3)C2=O)c1C	63.6*	-66.3*	38.3*	?	1.3%[5.75 µM]
COc1ccc(CCN(C)C(=O)c2ccc(S(=O)(=O)NCc3ccco3)cc2)cc1OC	80.7*	-7.5	54.7*	-1.1%	-5.9%
CC1(C)Cc2c(cnn2-c2ccc(F)cc2)C(NC(=O)CCCN2CCCCC2=O)C1 (configuration not stated)	26.8	-16.9	1.4	13.1µM*	-24.7%
Cc1ccccc1C(=O)Nc1ccnn1C1CCN(C(=O)c2ccoc2)CC1	-1.7	1.8	-3.9	1.5%	34.9%
Cc1cc2oc(C(=O)N(Cc3cccs3)C3CCS(=O)(=O)C3)cc(=O)c2cc1Cl (configuration not stated)	27.8	8.1	5.4	?	?
Cn1c(=O)c2c(nc(NC(Cc3ccccc3)C(=O)O)n2Cc2ccccc2)n(C)c1=O (configuration not stated)	13.4	-30.3	10.0	54.4%	6.57µM*
CN1CCN(S(=O)(=O)c2ccc(NC(=O)C(C)(C)C)cc2)CC1	-14.3	-107.8*	4.5	?	/
CCCCc1cn([C@@H](CCCCNC(=O)OC(C)(C)C)C(=O)N2CCN(C(=O)OC(C)(C)C)CC2)nn1	-7.4	49.0	8.7	10.4µM*	14.7µM*
O=[N+]([O-])c1ccc2nc(C3CCCCC3)[nH]c2c1	46.0*	25.9	18.2*	?	40.7%
CCOC(=O)c1cnc2ccc(Cl)cc2c1N1CCN(C)CC1	-2.1	13.6	-3.6	/	-10.3%
Cc1ccccc1NC(=O)CN(C)S(=O)(=O)c1cccs1	-4.0	-13.8	8.7	21.1%	29.7%
O=C(CNC(=O)c1ccccc1)N=Nc1c(O)[nH]c2ccc(Br)cc12	-5.6	7.7	-5.1	10.1%	13.7%
CC(C)CCN(C(=O)CNC(=O)c1ccco1)C(C(=O)NC1CCCCC1)c1cccnc1 (configuration not stated)	-1.6	-4.7	-3.0	?	-5.4%
CCOC(=O)Nc1nc2ccc(Cn3cccc3)cc2[nH]1	/	36.4	/	/	/
CCOC(=O)N1CCC2(CC1)OC(=O)C(C)=C2C(=O)NCc1ccc(C)cc1	/	0.0	/	/	/
